Sampled rows, rich in hits. Any-hit rate of the full collection: about 1.9%.
Vif inh: HIV Vif inhibition. 340,000 tested, 0.35% active. HEK293T cells, Vif self-association by quenched fluorescence, imaging, 24 h. AID 602346. inhibition, % at 7.49 µM; in the data active means inhibition above about 50%, passing the limit was not always enough
GSIS activator: primary screen for activators of insulin secretion dependent on glucose, INS-1E cells, GLuc reporter luminescence; INS-1E GLuc reporter insulin secretion, 2-3 h; activation, % at 16.6 µM; 370,000 tested, 0.61% active; AID 743287;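 active means lowest replicate activation of at least 40%, so every replicate reaches that level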;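 further: 0% = median of neutral control wells and 100% = median of IBMX positive control wells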
A1 inh: inhibitors of the anti-apoptotic protein A1, read as caspase activation; MEF A1-2A-BIM cells, Caspase-Glo 3/7 luminescence, 3 h; percent of clofoctol response, vehicle zero; AID 2462; 330,000 tested, 0.066% active; caspase activation, % (concentration not given with the values);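 active means over half of replicate activation scores above 10%, or exactly half above 10 with the replicate mean above 10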
Neddylation inh: cullin neddylation inhibition; P61081+Q13564; TR-FRET cullin neddylation, biochemical; inhibition, % at 25 µM; 360,000 tested, 0.58% active; in the data active means inhibition above about 36%
dFosB act: mouse delta FosB homodimer activation. 340,000 tested, 0.99% active. purified delta FosB, TAMRA-CDK5 oligo fluorescence polarization; percent of positive-control signal above neutral wells. activation, % at 25 µM. AID 493131;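 active means mean activation above about 17%, with every replicate also reaching it, limit read from the data, passing the limit was not always enough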
Target sequence (P13346 whole entry, looked up): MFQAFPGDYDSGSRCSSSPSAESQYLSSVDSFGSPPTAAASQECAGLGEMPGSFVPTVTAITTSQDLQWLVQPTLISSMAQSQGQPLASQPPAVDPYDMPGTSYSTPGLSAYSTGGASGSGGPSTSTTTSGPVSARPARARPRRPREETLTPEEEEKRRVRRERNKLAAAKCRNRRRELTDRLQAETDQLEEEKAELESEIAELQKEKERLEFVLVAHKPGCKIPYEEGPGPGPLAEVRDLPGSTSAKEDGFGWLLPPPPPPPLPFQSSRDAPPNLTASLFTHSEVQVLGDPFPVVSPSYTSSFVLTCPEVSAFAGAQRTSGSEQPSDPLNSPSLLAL
Starred values were filed as active, the others as inactive; ? = inconclusive; nt = no result shown; ! = not confirmed by another sample.

SMILES | Vif inh | GSIS activator | A1 inh | Neddylation inh | dFosB act
C[C@@H]1CCCCO[C@H](CN(C)C)[C@@H](C)CN([C@@H](C)CO)C(=O)c2cc(NC(=O)Nc3ccccc3)ccc2O1 | nt | -1.4 | nt | nt | nt
N#C[C@H]1[C@H](c2ccc(-c3cccc(F)c3)cc2)[C@H](CO)N1C(=O)c1cccnc1 | nt | -6.5 | nt | nt | nt
CNC[C@H]1Oc2c(NC(=O)CCC(F)(F)F)cccc2C(=O)N([C@H](C)CO)C[C@@H]1C | nt | 2.3 | nt | nt | nt
COc1ccc(NC(=O)N(C)C[C@H]2OCCCC[C@@H](C)Oc3ccc(NC(=O)Nc4ccc5c(c4)OCO5)cc3C(=O)N([C@@H](C)CO)C[C@H]2C)cc1 | nt | 3.6 | nt | nt | nt
C/C=C/c1cnc2c(c1)C(=O)N([C@@H](C)CO)C[C@H](C)[C@H](CN(C)C(=O)c1ccc3c(c1)OCO3)O2 | nt | 19.5 | nt | nt | nt
COc1ccc(/C=N/Nc2cc(C)nc3ccc(Br)cc23)cc1 | -4.3 | 4.6 | -0.6 | 36.5 | 61.6*
Oc1ccc(/C=N/N2CCN(C3c4ccccc4-c4ccccc43)CC2)cc1O | -1.8 | 4.3 | 29.4* | -4.8 | -3.3
C=CCNC(=S)Nc1ccc2cn[nH]c2c1 | 4.1 | 40.1* | 0.6 | 0.6 | -2.1
Cc1cc(/C=N/NC(=O)c2ccncc2)c(C)n1-c1ccccc1 | 1.8 | -2.2 | 1.5 | -4.7 | -12.0
O=C(C[C@@H]1C[C@@H]2c3cc(NC(=O)NC4CCCC4)ccc3O[C@@H]2[C@H](CO)O1)NCc1cc(F)ccc1F | nt | -5.9 | nt | nt | nt
CC(C)Nc1nc(NC(C)(C)C)nc(Oc2ccc(=O)n(C)n2)n1 | -5.8 | 40.6* | -0.7 | -6.7 | -10.0
COc1ccc(NC(=O)C2CC(=O)n3c(nc4ccccc43)N2)cc1 (stereo unspecified) | 1.9 | 19.7 | -0.1 | -5.2 | 34.5*
C[C@H]1CCCCO[C@@H](CN(C)C(=O)Nc2ccccc2)[C@@H](C)CN([C@@H](C)CO)C(=O)c2cc(NS(=O)(=O)c3ccc(F)cc3)ccc2O1 | nt | -7.2 | nt | nt | nt
COc1ccc(CC(=O)OCn2nnc3ccccc3c2=O)cc1OC | -3.6 | 43.6* | -0.7 | -1.1 | -3.4
CCc1ccccc1N(CC(=O)NCc1ccco1)C(=O)c1snc(C(N)=O)c1N | -0.9 | nt | 0.2 | 38.6* | -4.4
C[C@@H]1CN([C@H](C)CO)C(=O)c2cc(-c3ccncc3)cnc2O[C@H]1CN(C)C(=O)C1CCC1 | nt | 7.1 | nt | nt | nt
c1ccc2nc(-c3nc4ccccc4o3)ccc2c1 | nt | 13.6 | -9.5 | 40.1* | -44.1
CCCCCCn1c(SCCCC)nc2c1c(=O)[nH]c(=O)n2C | -6.4 | nt | 0.8 | 0.1 | -1.0
Cc1ccc(S(=O)(=O)c2ccc(C)cc2)cc1 | 1.1 | -6.3 | -0.2 | 2.3 | 1.7
C[C@H](CO)N1C[C@H](C)[C@H](CN(C)C(=O)Nc2cccc3ccccc23)Oc2ccc(NS(=O)(=O)c3ccc(Cl)cc3)cc2C1=O | nt | -19.6 | nt | nt | nt
CC(=O)N1N=C2/C(=C/c3ccccc3)CCCC2C1c1ccccc1 (stereo unspecified) | -0.2 | -0.7 | 0.7 | 46.8* | -5.9
O=C1c2cccnc2C(Nc2ccc(F)c(Cl)c2)N1Cc1cccs1 (stereo unspecified) | -6.4 | 66.2* | ? | -3.5 | -12.8
COc1ccc(-c2cc(C(F)(F)F)nc(SCC(=O)NCc3cccs3)n2)cc1 | nt | 16.7 | 1.2 | -66.6 | 15.2
S=c1[nH]nc2ccc3ccccc3n12 | nt | nt | nt | 38.3* | nt
Cc1noc(C)c1COc1ccc(C(=O)NNC(=O)c2ccccc2)cc1 | -11.0 | 9.9 | 0.5 | 9.8 | 4.3
SMILES | Vif inh | GSIS activator | A1 inh | Neddylation inh | dFosB act
COc1ccc(Cl)cc1C(=O)Nc1cccnc1 | 53.4* | 5.7 | -0.9 | 0.5 | -9.9
COc1ccc(C(=O)NC[C@H]2O[C@@H](n3cnc4c(N)ncnc43)[C@H](O)[C@@H]2O)cc1OC | nt | 10.2 | nt | -4.7 | nt
Cc1cccc(CN2C(=O)CSc3ccc(C(=O)NC4CC4)cc32)c1 | 1.5 | 190.5* | 1.0 | -3.4 | -6.5
CN1C(=O)/C(=C\c2ccncc2)SC1=Nc1ccccc1 | nt | 66.7* | 0.0 | -25.7 | -6.7
COc1ccc(S(=O)(=O)N2CCc3ccccc32)cc1C(=O)Nc1cccnc1 | -1.4 | 50.1* | 0.5 | 6.4 | -0.5
CCCCON1C(=O)c2cccc3cccc(c23)C1=O | 0.7 | 6.5 | -0.2 | 0.3 | 1.4
